# The sample as a whole holds a higher share of hits than the screen did.
# TTR transcr act: TTR transcription activators in neuroblastoma reporter cells, primary screen, cell-based, luminescence, SH-SY5Y, TTR promoter Gaussia luciferase; 100% = recombinant luciferase protein wells; activation, % at 16.7 µM; actives 1.3% (n = 92,000); AID 1117267, 2014;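 active means activation above the mean of all tested compounds plus 3 SD, cut at about 9.5% in these data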;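 further: cells exposed to compounds for one day before reading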
# HuH7 TTR inh: TTR promoter reporter inhibitors in hepatoma cells, counter-screen for TTR transcription activator project, cell-based, luminescence, HuH7 hepatoma | shares compounds with TTR transcr act | HuH7 TTR promoter-Gaussia luciferase reporter | inhibition, % at 16.7 µM | actives 4% (n = 1,100) | AID 1117279, 2014;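 active means average inhibition above the solvent-only control wells' mean plus 3 SD, cut at about 15% in these data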;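 further: inhibitors lower well luminescence so higher value means more inhibition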
# TTR act confirm: TTR transcription activators, retest, confirmation, cell-based, luminescence, SH-SY5Y, triplicate; shares compounds with TTR transcr act; SHSY5Y TTR promoter Gaussia luciferase; 100% = purified Lucia enzyme wells, no cells; activation, % at 16.7 µM; 1,100 tested, under 10 active; AID 1117280, 2014;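 active means mean activation above a set limit taken from the earlier primary screen, cut at about 11% in these data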
# A number is an active result; – = inactive.
SMILES,TTR transcr act,others
NC1=NC(=O)C(CC(=O)NCc2ccccc2)S1 (stereo not given),–,
CC(C)CNC(=O)OCc1cn(Cc2c(F)cccc2F)nn1,–,
Cc1ccc(Cn2cc(COC(=O)NCCc3c[nH]c4ccccc34)nn2)cc1,–,
O=C(N[C@@H]1CC[C@H]2SC[C@H](C(=O)O)N2C1=O)OCC1c2ccccc2-c2ccccc21,–,
O=C(NC1CCCCC1)O[C@H]1CC[C@@]23CCCN2C(=O)CCC[C@H]3C1,–,
C=CC(=O)NC1CCCCN(CC)C1=O (stereo not given),–,
CN1OC[C@@H]2CN(Cc3ccc(Cl)cc3)[C@H](c3ccc(-n4ccnc4)cc3)C[C@@H]21,–,
COc1ccc2cc3cc(C(=O)Nc4ccc(F)cc4)sc3nc2c1,–,
CCN1C(=O)[C@H]2[C@H]3CN=C(SCC(=O)c4ccccc4)N3[C@@](C)(C(=O)OC)[C@H]2C1=O,13.5,HuH7 TTR inh=–;TTR act confirm=–
Cc1cccc(OCC(=O)Nc2ccncc2)c1,–,
COC(=O)C[C@H]1CC[C@@H]2[C@H](COc3ccc(NC(=O)c4ccccc4OC)cc3C(=O)N2C)O1,–,
CC(=O)c1ccccc1C(=O)N1CCCC(CCC(=O)N2CCN(c3ccccn3)CC2)C1 (stereo not given),–,
COc1ccc(Nc2nc3[nH]c(=O)cc(O)c3s2)cc1,–,
C[C@H]1C2CC(OC(=O)NCc3ccc(Cl)cc3)C(C2)[C@H]2CCCCN21 (stereo not given in full),–,
O=C(NCCc1c[nH]c2ccccc12)OCc1cn(Cc2c(F)cccc2F)nn1,–,
CC(Oc1cccc2cccnc12)C(=O)N/N=C/c1ccc2c(c1)OCO2 (stereo not given),13,HuH7 TTR inh=–;TTR act confirm=–
CC(=O)C1CCC2C3CCC4CC(=O)CCC4(C)C3C(O)CC12C (stereo not given),10,HuH7 TTR inh=–;TTR act confirm=–
O=C(CCCCC(=O)OCC1COCO1)OCC1COCO1 (stereo not given),10,HuH7 TTR inh=–;TTR act confirm=–
Cc1cn(S(=O)(=O)c2ccc(Cl)cc2)c(C)n1,–,
COC(=O)[C@]12C[C@H](CC(=O)N3CCN(C(=O)C4CC4)CC3)C(=O)N(Cc3cccc4ccccc34)C1=C[C@H](C1CCCC1)O[C@@H]2C,–,
Cc1ccc(Cn2cc(COC(=O)N3CCOCC3)nn2)cc1,–,
Oc1ccc(Nc2ccccc2F)c2cccnc12,–,
COc1cccc(Cn2cc(COC(=O)NCC(C)C)nn2)c1,–,
COc1ccccc1C1=NOC(Cn2c(=O)c3c(ncn3C)n(C)c2=O)C1 (stereo not given),16,HuH7 TTR inh=–;TTR act confirm=–
O=C1CCC[C@H]2C[C@H](NCc3ccc(Cl)c(C(F)(F)F)c3)CC[C@]23CCCN13,–,
SMILES,TTR transcr act,others
CCOC(=O)[C@@]12CCC3=C1N(CCC3)C(=O)[C@H](CC(=O)NCC1CCCCC1)C2,–,
COc1ccc2c(c1C(=O)/C=C/c1ccccc1)OC(C)(C)C=C2,–,
C[C@@H]1C[C@H]2O[C@@H]2/C=C\C=C\C(=O)Cc2cc(O)cc(O)c2C(=O)O1,–,
COc1ccc2[nH]c3c(c2c1)CCN[C@]31C(=O)N(Cc2cn(Cc3ccccc3)nn2)c2ccccc21,–,
CC(C)N1CCCCC(NC(=O)c2ccc(Cl)cc2Cl)C1=O (stereo not given),–,
COc1ccccc1C1=NOC(Cn2c(NCC3CCCO3)nc3c2c(=O)n(C)c(=O)n3C)C1 (stereo not given),–,
Cc1cc(C)n(CC2CC(=O)N(c3ccc(C)c(Cl)c3)C2=O)n1 (stereo not given),–,
COC(=O)[C@@]1(C)[C@H]2C(=O)N(Cc3ccccc3)C(=O)[C@H]2[C@H]2CN(C)C(=NC3CCCCC3)N21,–,
Cc1cccc(OCC(=O)NNS(=O)(=O)c2ccccc2F)c1,16,HuH7 TTR inh=–;TTR act confirm=–
CCN1C(=O)c2cccc3c(S(=O)(=O)N4CCC(C)CC4)ccc1c23,–,
CCOC(=O)CCCC(=O)N1CCOCCOCCN(C(=O)CCCC(=O)OCC)CCOCCOCC1,–,
CCOC(=O)C1CCCCN1C(=O)[C@@H]1CC=C[C@@H]2CCN(c3ccccc3)C(=O)[C@@H]21 (stereo not given in full),–,
C=CCN1C(=O)[C@H](CC(=O)NCCCC)[C@@]2(C(=O)OCC)CCCC=C12,–,
N#Cc1cccc(Cn2ccc3ccc(-c4ccc5ccn(Cc6cccc(C#N)c6)c5c4)cc32)c1,–,
Cn1nnc(NC(=S)NC(=O)/C=C/c2ccco2)n1,–,
CC(=O)c1cc(-c2cccc(Cl)c2O)c(=O)n2c1CCC2,–,
CCOC(=O)[C@@]12CCCC3=C1N(CCC3)C(=O)[C@H]2CC(=O)NCc1cccc(C(F)(F)F)c1,–,
COc1ccc(/C=N/NC(=O)COc2cccc3cccnc23)cc1OC,–,
CC(=O)c1sc(-c2ccc(F)cc2)cc1NS(=O)(=O)c1ccc(C)cc1,17,HuH7 TTR inh=–;TTR act confirm=–
CC(C)c1ccc(NC2CCCN(C(=O)CCN3CCCCC3=O)C2)cc1 (stereo not given),–,
COc1ccc(C(=O)N/N=C/c2ccc(OC(=O)c3cccc4ccccc34)c([N+](=O)[O-])c2)cc1,–,
Cc1cccc(C)c1NC(=O)CN(C)C(=O)c1cc(S(=O)(=O)N(C)C)ccc1N1CCCC1,–,
CC(C)CCNC(=O)C1COC(O)(C(Cc2ccccc2)NC(=O)[C@@H](NC(=O)OCc2ccccc2)C(C)C)CN1 (stereo not given in full),–,
CCCc1c(O)nc(SC2CC(=O)N(c3ccc(C)c(Cl)c3)C2=O)[nH]c1=O (stereo not given),12,HuH7 TTR inh=–;TTR act confirm=–
Cc1ccc(N2C(=O)C3CCCN3C2=S)cc1 (stereo not given),–,
SMILES,TTR transcr act,others
Cc1ccc(CN2CCCCC(NC(=O)c3ccc(C)cc3)C2=O)cc1 (stereo not given),–,
O=C(C1CC12CCCC2)N1CCC(CO)(Cc2ccccc2Cl)CC1 (stereo not given),13,HuH7 TTR inh=–;TTR act confirm=–
COc1ccc(NC(=O)CCc2nc(-c3ccccc3F)no2)cc1,9.9,HuH7 TTR inh=–;TTR act confirm=–
Cc1cc(Br)c(NC(=O)CCNC(=O)OCc2ccccc2)cc1C,–,
CCCc1nc2c(s1)CCc1onc(-c3ccc(OC)cc3)c1-2,–,
Cc1cc(C)cc([C@H]2C[C@]34CN(Cc5ccccc5)S(=O)(=O)[C@H]3C[C@H]2O4)c1,–,
O=c1[nH][nH]c(=O)c(Cl)c1Cl,12,HuH7 TTR inh=–;TTR act confirm=–
O=C(NNc1cc(N2CCOCC2)nc(N2CCOCC2)n1)c1ccc(Cl)c(Cl)c1,–,
CCC[C@H]1[C@@H](OC(=O)NC(CC)CC)CC[C@@]23CCCN2C(=O)CCC[C@@H]13,–,
